The list is not random: actives were taken first. Their share in the collection is about 7.4%.
FLuc inh = Photinus pyralis luciferase inhibition; AID 1347043; 76,000 compounds, 2.5% hits; Potency, µM (series often up to 115 µM), most hits filed as inhibitors; purified P. pyralis luciferase, luminescence, biochemical; note: nearly all actives have a fitted effect of over 65% in size
Target sequence (P08659 whole entry, looked up): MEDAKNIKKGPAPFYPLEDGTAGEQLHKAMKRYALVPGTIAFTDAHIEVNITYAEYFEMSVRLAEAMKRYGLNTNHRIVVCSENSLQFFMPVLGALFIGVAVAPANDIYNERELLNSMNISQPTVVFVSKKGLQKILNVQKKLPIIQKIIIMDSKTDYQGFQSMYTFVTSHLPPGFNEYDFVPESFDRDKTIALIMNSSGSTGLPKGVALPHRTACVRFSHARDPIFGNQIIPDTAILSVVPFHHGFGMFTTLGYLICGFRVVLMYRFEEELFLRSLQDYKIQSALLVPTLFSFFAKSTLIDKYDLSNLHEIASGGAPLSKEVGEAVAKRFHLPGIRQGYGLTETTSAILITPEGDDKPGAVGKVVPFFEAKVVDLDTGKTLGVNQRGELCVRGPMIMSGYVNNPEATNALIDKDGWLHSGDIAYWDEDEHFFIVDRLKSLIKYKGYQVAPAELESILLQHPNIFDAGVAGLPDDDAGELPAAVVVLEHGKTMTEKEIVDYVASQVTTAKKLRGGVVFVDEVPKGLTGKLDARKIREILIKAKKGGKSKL
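Luminescence read by CCD imager after adding enzyme (10nM final) to wells holding compound, titrated in qHTS. Substrates 10uM each D-luciferin and ATP; buffer 50mM Tris acetate pH 7.5, 10mM Mg acetate, Tween-20, BSA.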
NIH3T3 tox = cytotoxic compounds in NIH 3T3 cells; NIH 3T3 viability, CellTiter-Glo ATP luminescence, 48-72 h; Potency, µM (titrated, usually from 96.7 µM), inactives show top-dose activity change, negative = cytotoxicity, usual class: inhibitors; 94,000 compounds, 4.3% hits; AID 1345082; note: nearly all actives have a fitted effect of over 55% in size
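Luminescent ATP readout (CellTiter-Glo, 10 min RT) after 48 or 72 hr compound exposure of NIH 3T3 cells seeded at 400 cells/well in 1536-well format; quantitative HTS.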
HEK cytotox = HEK 293 cell cytotoxicity | 94,000 compounds, 6.6% hits | HEK 293 viability, ATP luminescence (CellTiter-Glo), 48-72 h | Potency, µM (series often up to 115 µM), without a hit: at the highest dose activity change, negative = cytotoxicity, actives largely listed as inhibitors; note: nearly all actives have a fitted effect of over 60% in size
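qHTS cytotoxicity; HEK 293, 250 cells/well; compound pinned; 48 or 72 hr, 37 degree Celsius, 5% CO2, 95% humidity; CellTiter-Glo, 10 min RT; luminescence (ATP).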
SNCA expr inhib = inhibitors of alpha-synuclein (SNCA) gene expression. Potency, µM (top dose mostly 57.2 µM), inactives show at the top dose activity change, negative = inhibition, usual class: inhibitors. AID 1671194. 140,000 compounds, 0.17% hits. HEK-293 SNCA-luciferase knock-in, luminescence, 24 h;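 note: plate controls were DMSO cells for no effect and cell-free wells for full effect; nearly all actives have a fitted effect of over 45% in size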
SNCA viab count = counter-screen for SNCA expression inhibitors: cell viability | AID 1671193 | 150,000 compounds, 0.12% hits | HEK-293-SNCA-luc viability, GF-AFC fluorescence, 24 h | Potency, µM (top dose mostly 57.1 µM), for the others: top-dose activity change, negative = cytotoxicity, actives largely listed as cytotoxic;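 note: 0% = DMSO-treated cells and -100% = medium-only wells without cells; nearly all actives have a fitted effect of over 30% in size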
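HEK-293-SNCA-luc cells (1500/well) plated 24 h, then exposed 24 h to a dilution series; GF-AFC added 30 min at 37C, fluorescence 405/540 nm; normalised to medium-only and DMSO wells, Hill fit.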
NPR1 antag = antagonists of human natriuretic peptide receptor Npr1; AID 1347048; HEK293 hNpr1 GloSensor cGMP, ANP-stimulated luminescence; 76,000 compounds, 1.6% hits; Potency, µM (doses to about 46.3 µM), for inactives: top-dose activity change, negative = inhibition, actives largely listed as inhibitors; calls by dose curve; note: nearly all actives have a fitted effect of over 60% in size
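Compound pre-incubated 30 min at room temperature on GloSensor-loaded HEK293 cells stably carrying hNpr1 and the pGS-40F cGMP biosensor. Stimulation uses hNppA at 0.1 nM final; luminescence is taken at baseline and 20 min post-agonist.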
An asterisk follows results filed as active; i = inactive; ? = inconclusive; nt = not tested or not shown; [ ] = another dose, or the depositor's remark. Unless noted, calls come from the whole dose curve; as a rule, active = well fitted curve in the direction sought with a large enough effect; inconclusive = small, poorly fitted or top-dose-only effect, or another doubt; inactive = no such curve, though single readings can be large; an effect the other way counts as inactive or inconclusive. Unless noted, % is set by controls: 0 for no effect and ±100 for the full control effect; potency is the fitted concentration of half-maximal effect.

SMILES	FLuc inh	NIH3T3 tox	HEK cytotox	SNCA expr inhib	SNCA viab count	NPR1 antag
O=C(c1ccc(C(F)(F)F)cc1)N1CCCC(C(=O)N2CCCC2c2nc3ccncc3[nH]2)C1 (stereo unspecified)	nt	-18.3%	-0.7%	9.9%	-1.7%	nt
CSc1ccc(-c2cccc(C(=O)NCCNC(=O)c3ccccc3Cl)c2)cc1	nt	?	?	-10.8%	-9.2%[12.5 µM]	nt
COc1ccc(C(=O)Nc2ccc3nc4c(c(Nc5ccccc5OC)c3c2)CCCC4)c(OC)c1	nt	nt	nt	-19.6%	-7.0%	nt
O=C(O)Cn1ccc2cc(OCC3CCN(C(=O)C4CCCC4)CC3)cnc21	i	100µM*	3.4%[172 µM]	-12.0%[87.6 µM]	4.1%[87.6 µM]	-0.3%[70.6 µM]
CC(C)CN1CC[C@H](c2nc3ccccc3n2C)C1	22.4µM*	-24.4%[230 µM]	?	2.4%[87.6 µM]	-12.3%[87.6 µM]	-0.3%[70.6 µM]
O=C(NCc1ccco1)N1CCc2nc3cc(-c4ccccc4Cl)[nH]n3c(=O)c2C1	14.1µM*	?	?	?	-10.7%	-15.0%
Cc1cccc(-c2noc([C@@H]3Cc4nc[nH]c4CN3C(=O)C3CCCCC3)n2)c1	56.2µM*	?	?	12.8%[87.6 µM]	-9.6%[87.6 µM]	-0.8%[70.6 µM]
O=C1c2cccnc2OC(COc2ccccc2)CN1c1ccccc1 (stereo unspecified)	nt	-27.0%[46.1 µM]	?	2.3%[25.6 µM]	-4.4%[23.9 µM]	nt
O=C(c1ccn[nH]1)N1CC=C(c2cnc3cnc(-c4ccccc4)cn23)CC1	i	22.4µM*	-20.6%[172 µM]	2.8%[87.6 µM]	-3.2%[87.6 µM]	-1.0%[70.6 µM]
COc1ccc(CNC(=O)c2cc(=O)c3cc(C)ccc3o2)cc1	nt	nt	nt	-9.4%	-7.7%	nt
OC1CN(Cc2ccccc2)CCN(c2nc(-c3ccccc3)no2)C1 (stereo unspecified)	39.8µM*	-9.9%	?	108.3%	-6.2%	?
O=C(NCc1ccc(C(F)(F)F)cc1)C1CCCN1c1nccc(Nc2ccccc2F)n1 (stereo unspecified)	nt	?	?	10.5%	-7.7%[12.5 µM]	nt
Cc1cccc(-c2noc([C@@H]3Cc4nc[nH]c4CN3C(=O)c3ccc(-c4ccccc4)cc3)n2)c1	i	20µM*	35.5µM*	?	-18.8%	-26.3%
O=C([C@@H]1C[C@H](Oc2ccccc2)CN1C(=O)CC1CCCC1)N1CCCC1	i	31.6µM*	i	-20.4%	-10.4%	0.2%
CC(CNc1nccc(C2(c3ccccc3Cl)CCNCC2)n1)CN(C)C (stereo unspecified)	i	?	-26.6%	22.6%	-20.0%	5.9%
O=C1NC2(CCCN(Cc3ccccc3C(F)(F)F)C2)Oc2ccccc21 (stereo unspecified)	i	?	44.7µM*	-25.3%	1.0%	-7.4%
COc1cccc(CN2Cc3cc(NC(=O)c4ccccc4)ccc3OC(C)C2=O)c1OC (stereo unspecified)	i	?	?	1.8%	2.5%	-11.8%
COc1ccccc1Nc1ccnc(N2CCC[C@H]2C(=O)NC2CCCC2)n1	nt	-21.8%	?	-7.4%	-11.4%	nt
Cc1ccc(CNC(=O)c2noc(-c3ccc4c(c3)OCO4)n2)cc1	?	-17.7%	?	37.1%	12.0%	-6.4%
COCCN1C(=O)c2cccn2CC1CNC(=O)c1cc(F)ccc1F (stereo unspecified)	nt	-7.5%	-1.3%	3.0%	-10.8%	nt
CN1CCc2c(sc3c2C(=O)NC(c2ccc(OC(=O)c4ccc(C(C)(C)C)cc4)cc2)N3)C1 (stereo unspecified)	nt	nt	nt	1µM*	?	nt
COc1cccc(C(=O)NC2CCN(CCn3nc4n(c3=O)CCCC4)C2)c1 (stereo unspecified)	nt	-11.5%	3.6%	nt	nt	nt
O=C(NCc1ccccc1Cl)C1CCCN(Cc2cccc(-c3ccsc3)c2)C1 (stereo unspecified)	nt	12.6µM*	22.4µM*	nt	nt	nt
CSc1ccc(-c2cccc(C(=O)NCCNC(=O)Cc3ccc(F)cc3)c2)cc1	nt	?	?	5.8%	3.6%[12.5 µM]	nt
Cc1nn(-c2ccc(F)cc2)c(Oc2ccccc2F)c1CCC(=O)N(C)C(C)C	i	?	35.5µM*	-41.9%	-26.7%	-16.0%
SMILES	FLuc inh	NIH3T3 tox	HEK cytotox	SNCA expr inhib	SNCA viab count	NPR1 antag
O=C(C1CCCC1)N1CC2(CCNC2)OCc2ccccc21 (stereo unspecified)	nt	i	i	7.6%	-0.8%	nt
CNCC(=O)N1CCC2(CC1)CN(Cc1ccccc1)CC2CO (stereo unspecified)	i	i	i	-14.9%	?	-14.5%
Cc1cccc(CC(=O)N2CCCN(c3cc(-c4ccc(Cl)cc4)[nH]n3)CC2)c1	i	39.8µM*	?	2.9%	-16.7%	?
COCCNc1ncc(-c2cccc(C(C)=O)c2)c2c1OCC2	?	?	?	-3.6%[87.6 µM]	-4.7%[87.6 µM]	-0.3%[70.6 µM]
COc1ccccc1-c1ccc(C(=O)N2CCC(N[S+](=O)([O-])c3c(C)noc3C)CC2)cc1	nt	?	?	14.6%	?	nt
CNC(=O)c1cc(C2CC2)nc2onc(C3CCN(C(=O)c4ccccc4C)C3)c12 (stereo unspecified)	nt	-24.2%	-19.5%	nt	nt	nt
CCOC(=O)[C@H]1[C@@H](O)C(=O)N(Cc2ccccc2)C12CCN(C(=O)CC(C)(C)C)CC2	nt	22.4µM*	?	nt	nt	nt
COCCNC(=O)C(C)[C@@H]1CCc2c(C)cc(OCC(=O)O)c(C)c2C1 (stereo partly specified)	i	-8.2%[138 µM]	i	-8.2%[87.6 µM]	-2.1%[87.6 µM]	4.5%[70.6 µM]
COc1ccc(/C=C/C(=O)Nc2ccccc2C(=O)O)cc1OC	nt	nt	nt	1.58µM*	2.5%	nt
COc1ccc(OCc2cc(C(=O)NCCc3nc(C)c(C)s3)no2)c(Cl)c1	?	?	31.6µM*	4.0%	5.7%	0.0%
COc1ccccc1N1CCN(C(=O)Cn2c(C)cc3nc4n(c(=O)c32)CCCCC4)CC1	i	28.2µM*	?	-14.5%	-15.4%	-2.1%
O=C1N(Cc2ccccc2)c2ccccc2C12CCN(Cc1cncs1)C2 (stereo unspecified)	i	?	?	-6.2%	-0.8%	2.3%
O=C(NCC1CCCO1)c1ccc(-c2ccc(N3CCSCC3)nc2)cc1 (stereo unspecified)	?	-6.0%	?	9.9%	5.9%	-15.6%
COc1ccc(Cl)cc1NC(=O)CCC1CCCN(C(=O)c2ccoc2C)C1 (stereo unspecified)	i	?	31.6µM*	2.5%	-17.4%	0.2%

Screening results (PubChem)
